From the supplement of paper PMC8975748
Structures can show the parent of a compound that is named as a salt.

system: Saccharomyces cerevisiae BY4741 SeMeCo community; assay: z-score of subpopulation abundance vs DMSO median, subpopulation auxotrophic for LU; higher = larger share of this subpopulation than in DMSO controls; settings: 10 µM; 24 h; SM minimal medium; subpopulation (auxotrophy): LU
Description: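 Fluorescent four-plasmid SeMeCo (self-establishing metabolically cooperating S. cerevisiae BY4741 community; plasmids pH-mRuby2, pL-mWasabi, pU-eCFP, pM-TagRFP657) was grown 24 h in minimal SM medium with each Selleck FDA-approved drug at 10 µM in 384-well plates. Cells were fixed and imaged by high-content confocal microscopy. For each auxotrophic subpopulation (and the prototroph), a z-score gives the deviation from the DMSO vehicle-control population median.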

| Compound | z-score of subpopulation abundance |
| --- | --- |
| Cc1c(Nc2ncccc2C(=O)O)cccc1C(F)(F)F [Flunixin Meglumin] | -0.33 |
| CC(=O)NO [Acetohydroxamic acid] | -0.13 |
| C[C@]12CC[C@@H]3c4ccc(O)cc4CC[C@H]3[C@@H]1CC[C@@H]2O [Estradiol] | -0.02 |
| O=C1OC(CN2CCOCC2)CN1/N=C/c1ccc([N+](=O)[O-])o1 (stereo not given) [Furaltadone HCl] | -0.14 |
| Oc1c(Cl)cc(Cl)cc1Sc1cc(Cl)cc(Cl)c1O [Bithionol] | 1.88 |
| Cc1cc(O)cc(C)c1Cl [Chloroxylenol] | 0.64 |
| CN1[C@@H]2CC[C@H]1C[C@@H](OC(=O)c1c[nH]c3ccccc13)C2 [Tropisetron HCl] | 1 |
| NS(=O)(=O)Cc1noc2ccccc12 [Zonisamide] | 0.73 |
| C[C@@H]1CC(=O)NN=C1c1ccc(NN=C(C#N)C#N)cc1 [Levosimendan] | 0.42 |
| CO[C@@H]1[C@@H](O[C@@H]2O[C@H](C)[C@@H](O[C@H]3C[C@@](C)(O)[C@@H](O)[C@H](C)O3)[C@H](N(C)C)[C@H]2O)[C@@H](CC=O)C[C@@H](C)[C@@H](O[C@H]2CC[C@H](N(C)C)[C@@H](C)O2)/C=C/C=C/C[C@@H](C)OC(=O)C[C@H]1OC(C)=O [Acetylspiramycin (ASPM)] | 0.65 |
| CN1CCCN=C1/C=C/c1cccc(O)c1 [Oxantel Pamoate] | -0.45 |
| CCN1CCCC1CNC(=O)c1cc(S(=O)(=O)CC)c(N)cc1OC (stereo not given) [Amisulpride] | 0.33 |
| C[C@@H]1[C@H](O)[C@@H](C)/C=C/C=C/C=C/C=C/C=C/C=C/C=C/[C@H](O[C@@H]2O[C@H](C)[C@@H](O)[C@H](N)[C@@H]2O)C[C@@H]2O[C@](O)(C[C@@H](O)C[C@@H](O)[C@H](O)CC[C@@H](O)C[C@@H](O)CC(=O)O[C@H]1C)C[C@H](O)[C@H]2C(=O)O [Amphotericin B] | 24.4 |
| C[C@]12CC[C@@H]3c4ccc(O)cc4CC[C@H]3[C@@H]1CC[C@@H]2OC(=O)CCC1CCCC1 [Estradiol Cypionate] | 0.17 |
| C[C@]1(COc2ccc(N3CCC(Oc4ccc(OC(F)(F)F)cc4)CC3)cc2)Cn2cc([N+](=O)[O-])nc2O1 [Delamanid] | 0.18 |
| CN[C@H](CC(C)C)C(=O)N[C@H]1C(=O)N[C@@H](CC(N)=O)C(=O)N[C@H]2C(=O)N[C@H]3C(=O)N[C@H](C(=O)N[C@H](C(=O)O)c4cc(O)cc(O)c4-c4cc3ccc4O)[C@H](O)c3ccc(c(Cl)c3)Oc3cc2cc(c3O[C@@H]2O[C@H](CO)[C@@H](O)[C@H](O)[C@H]2O[C@H]2C[C@](C)(N)[C@H](O)[C@H](C)O2)Oc2ccc(cc2Cl)[C@H]1O [Vancomycin HCl] | 0.18 |
| Cc1c(C(N)=O)cc([N+](=O)[O-])cc1[N+](=O)[O-] [Dinitolmide] | 1.05 |
| CNCc1cc(-c2ccccc2F)n(S(=O)(=O)c2cccnc2)c1 [Vonoprazan Fumarate (TAK-438)] | -0.72 |
| O=C(O)Cc1ccccc1Nc1c(Cl)cccc1Cl [Diclofenac Diethylamine] | -0.75 |
| O=C1N=C(O)NC1(c1ccccc1)c1ccccc1 [Phenytoin Sodium] | 0.96 |

| Compound | z-score of subpopulation abundance |
| --- | --- |
| Cc1cc(CC(C)CC(C)(C)C)n(O)c(=O)c1 (stereo not given) [Piroctone Olamine] | 2.47 |
| CCCCCCCN(CC)CCCC(O)c1ccc(NS(C)(=O)=O)cc1 (stereo not given) [Ibutilide Fumarate] | 0.14 |
| CN1CCC(=C2c3ccccc3C=Cc3ccccc32)CC1 [Cyproheptadine hydrochloride] | 0.02 |
| C=CCN1CCCC1CNC(=O)c1cc2nn[nH]c2cc1OC (stereo not given) [Alizapride HCl] | 0.9 |
| CCOc1cc(N)c(Cl)cc1C(=O)NCC1CN(Cc2ccc(F)cc2)CCO1 (stereo not given) [Mosapride Citrate] | 0.9 |
| NC(=O)N/N=C/c1ccc([N+](=O)[O-])o1 [Nitrofural] | -0.35 |
| CCOC(=O)c1ccc(N)cc1 [Benzocaine] | -1.24 |
| C=CCc1ccc(O)c(-c2ccc(O)c(CC=C)c2)c1 [Honokiol] | -1.84 |
| CN1CC(=O)N2[C@H](c3ccc4c(c3)OCO4)c3[nH]c4ccccc4c3C[C@@H]2C1=O [Tadalafil] | 0.3 |
| COc1ccc2cc([C@H](C)C(=O)O)ccc2c1 [Naproxen] | -1.6 |
| CCOc1ccc2ccccc2c1C(=O)N[C@@H]1C(=O)N2[C@@H]1SC(C)(C)[C@@H]2C(=O)O [Nafcillin Sodium] | 0.04 |
| COc1ccc(Cc2cnc(N)nc2N)cc1OC [Diaveridine] | -0.41 |
| CC[C@H]1OC(=O)[C@H](C)[C@@H](O[C@H]2C[C@@](C)(OC)[C@@H](O)[C@H](C)O2)[C@H](C)[C@@H](O[C@@H]2O[C@H](C)C[C@H](N(C)C)[C@H]2O)[C@](C)(O)C[C@@H](C)C(=O)[C@H](C)[C@@H](O)[C@]1(C)O [Erythromycin thiocyanate] | -0.22 |
| C[C@@H](O)[C@H]1C(=O)N2C(C(=O)O)=C(S[C@@H]3CN[C@H](CNS(N)(=O)=O)C3)[C@H](C)[C@H]12 [Doripenem Hydrate] | 0.22 |
| COc1ccc(Cl)cc1C(=O)NCCc1ccc(S(=O)(=O)NC(=O)NC2CCCCC2)cc1 [Glyburide (Glibenclamide)] | -0.07 |
| CN1CC2c3ccccc3Oc3ccc(Cl)cc3C2C1 (stereo not given) [Asenapine maleate] | 0.61 |
| Nc1nc(=O)[nH]cc1F [Flucytosine] | 0.49 |
| O=C(O)C1=C(CSc2nnnn2CS(=O)(=O)O)CS[C@@H]2[C@H](NC(=O)[C@H](O)c3ccccc3)C(=O)N12 [Cefonicid sodium] | 0.98 |
| CCCCCCCCN=C(N)NC(N)=NCc1ccc(Cl)c(Cl)c1 [Olanexidine Hydrochloride semihydrate] | 2.95 |
| CN1CCCN=C1/C=C/c1cccs1 [Pyrantel Pamoate] | -0.11 |
